This is part of a sample that, as a whole, favours compounds with a hit. Of some 79,000 tested, about 15% had one in any assay. Unmarked numbers belong to inactive results. Active and inactive are the calls of the source. Rule as the data show it: active = growth inhibition above about 70%; inactive = the rest.
Legend:
[1] = NCI Yeast Anticancer Drug Screen. Data for the rad50 strain (AID 155);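 also: 0% = growth of vehicle-only cultures of the same strain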; details: S. cerevisiae rad50 strain growth inhibition, active compounds read high
Outline: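 Inhibition values express reduced yeast growth in compound-treated cultures relative to vehicle-treated controls.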

[2] = NCI Yeast Anticancer Drug Screen. Data for the mec2-1 strain (AID 157); details: S. cerevisiae mec2-1 strain, active compounds read high
Outline: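 Yeast mec2-1 mutant treated with compound. Readout: growth inhibition vs vehicle controls.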

[3] = NCI Yeast Anticancer Drug Screen. Data for the sgs1 mgt1 strain (AID 161);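 also: 0% = growth of cultures given vehicle only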; details: S. cerevisiae sgs1 mgt1 strain, active compounds read high
Outline: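 Read-out: growth inhibition vs vehicle controls. Cells: mutant yeast strain deficient in DNA damage repair.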

[4] = NCI Yeast Anticancer Drug Screen. Data for the cln2 rad14 strain (AID 165);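 also: 0% = growth equal to vehicle treated cultures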; details: S. cerevisiae cln2 rad14 strain, active compounds read high
Outline: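 cln2 rad14 yeast strain; compound exposure; growth inhibition read vs vehicle controls.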

[5] = NCI Yeast Anticancer Drug Screen. Data for the bub3 strain (AID 167); details: S. cerevisiae bub3 mutant strain, active compounds read high
Outline: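 Steps: expose the mutant yeast strain to compound; grow alongside vehicle-treated cultures; measure growth; express inhibition against the vehicle cultures.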

[6] = NCI Yeast Anticancer Drug Screen. Data for the mlh1 rad18 strain (AID 175); details: S. cerevisiae mlh1 rad18 strain growth inhibition, active compounds read high
Outline: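 Yeast w/ defined DNA-repair lesions; compound exposure; growth vs vehicle controls → % inhibition.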

[7] = at 5.0 µM (retest, dose inferred, filed as 0.5)
[8] = at 50.0 µM (retest, dose inferred, filed as 5.0)

SMILES: CC(C)C(=O)CP(=O)(O)O
- growth inhibition [1, 7]: -10%
- growth inhibition [1, 8]: 6%
- growth inhibition ([1]; at 50.0 µM): -18.1%
- growth inhibition [2, 7]: 8%
- growth inhibition [2, 8]: -2%
- growth inhibition ([2]; at 50.0 µM): -22.6%
- growth inhibition [3, 7]: -9%
- growth inhibition [3, 8]: -4%
- growth inhibition ([3]; at 50.0 µM): -30.5%
- growth inhibition [4, 7]: -31%
- growth inhibition [4, 8]: -13%
- growth inhibition ([4]; at 50.0 µM): 70.2% (active)
- growth inhibition [5, 7]: 7%
- growth inhibition [5, 8]: 4%
- growth inhibition ([5]; at 50.0 µM): -21.6%
- growth inhibition [6, 7]: 7%
- growth inhibition [6, 8]: 9%
- growth inhibition ([6]; at 50.0 µM): -7.2%

SMILES: O=P1(Oc2ccccc2)C(c2ccccc2)C(c2ccccc2)=NN1c1ccccc1 (configuration not stated)
- growth inhibition [1, 7]: 29%
- growth inhibition [1, 8]: 29%
- growth inhibition ([1]; at 50.0 µM): 90.7% (active)
- growth inhibition [2, 7]: 12%
- growth inhibition [2, 8]: 12%
- growth inhibition ([2]; at 50.0 µM): 91% (active)
- growth inhibition [3, 7]: 23%
- growth inhibition [3, 8]: 23%
- growth inhibition ([3]; at 50.0 µM): 89.2% (active)
- growth inhibition [4, 7]: 23%
- growth inhibition [4, 8]: 23%
- growth inhibition ([4]; at 50.0 µM): 90.8% (active)
- growth inhibition [5, 7]: 5%
- growth inhibition [5, 8]: 5%
- growth inhibition ([5]; at 50.0 µM): 90.1% (active)
- growth inhibition [6, 7]: 11%
- growth inhibition [6, 8]: 11%
- growth inhibition ([6]; at 50.0 µM): 89.6% (active)

SMILES: C=C1C(C)C2C(Cc3ccccc3)NC(=O)C23C(OC(C)=O)C=CC(C)(O)C(=O)C(C)C/C=C/C3C1O (configuration not stated)
- growth inhibition [1, 7]: 72% (active)
- growth inhibition [1, 8]: 96% (active)
- growth inhibition ([1]; at 50.0 µM): 88.8% (active)
- growth inhibition [2, 7]: 57%
- growth inhibition [2, 8]: 96% (active)
- growth inhibition ([2]; at 50.0 µM): 90.1% (active)
- growth inhibition [3, 7]: 58%
- growth inhibition [3, 8]: 97% (active)
- growth inhibition ([3]; at 50.0 µM): 89.2% (active)
- growth inhibition [4, 7]: 80% (active)
- growth inhibition [4, 8]: 96% (active)
- growth inhibition ([4]; at 50.0 µM): 85.2% (active)
- growth inhibition [5, 7]: 71% (active)
- growth inhibition [5, 8]: 98% (active)
- growth inhibition ([5]; at 50.0 µM): 84% (active)
- growth inhibition [6, 7]: 80% (active)
- growth inhibition [6, 8]: 96% (active)
- growth inhibition ([6]; at 50.0 µM): 84.1% (active)

SMILES: CC(C)C1(NC(=O)C2C=C3c4cccc5[nH]cc(c45)CC3N(C)C2)OC2(O)C3CCCN3C(=O)C(Cc3ccccc3)N2C1=O (configuration not stated) (tested in a mixture with another compound)
- growth inhibition [1, 7]: 22%
- growth inhibition [1, 8]: 97% (active)
- growth inhibition ([1]; at 50.0 µM): 98.2% (active)
- growth inhibition [2, 7]: 4%
- growth inhibition [2, 8]: 99% (active)
- growth inhibition ([2]; at 50.0 µM): 98.6% (active)
- growth inhibition [3, 7]: 4%
- growth inhibition [3, 8]: 96% (active)
- growth inhibition ([3]; at 50.0 µM): 98.7% (active)
- growth inhibition [4, 7]: 6%
- growth inhibition [4, 8]: 98% (active)
- growth inhibition ([4]; at 50.0 µM): 96.8% (active)
- growth inhibition [5, 7]: 7%
- growth inhibition [5, 8]: 98% (active)
- growth inhibition ([5]; at 50.0 µM): 97.5% (active)
- growth inhibition [6, 7]: 6%
- growth inhibition [6, 8]: 98% (active)
- growth inhibition ([6]; at 50.0 µM): 96.8% (active)
